Tests used:
Conditions in all cases: concentration: 1 μM,replicates: in singlicate; n = 1
CSNK1G1 = tested on: CSNK1G1
CSNK1G2 = tested on: CSNK1G2
CSNK1G3 = tested on: CSNK1G3
CSNK2A1 = tested on: CSNK2A1
CSNK2A2 = tested on: CSNK2A2
CTK = tested on: T1, CTK
T1 construct: gene MATK

DAPK1 = tested on: DAPK1
DAPK2 = tested on: DAPK2
DAPK3 = tested on: DAPK3
DCAMKL1 = tested on: T2, DCAMKL1
T2 construct: gene DCLK1

DCAMKL2 = tested on: T3, DCAMKL2
T3 construct: gene DCLK2

DCAMKL3 = tested on: T4, DCAMKL3
T4 construct: gene DCLK3

DDR1 = tested on: DDR1
DDR2 = tested on: DDR2
DLK = tested on: T5, DLK
T5 construct: gene MAP3K12

DMPK2 = tested on: T6, DMPK2
T6 construct: gene CDC42BPG

DMPK = tested on: DMPK
DRAK1 = tested on: T7, DRAK1
T7 construct: gene STK17A

DRAK2 = tested on: T8, DRAK2
T8 construct: gene STK17B

DYRK1A = tested on: DYRK1A
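Also: KINOMEscan kinase panel screen.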

Compound	%Inh (CSNK1G1) [%]	%Inh (CSNK1G2) [%]	%Inh (CSNK1G3) [%]	%Inh (CSNK2A1) [%]	%Inh (CSNK2A2) [%]	%Inh (CTK) [%]	%Inh (DAPK1) [%]	%Inh (DAPK2) [%]	%Inh (DAPK3) [%]	%Inh (DCAMKL1) [%]	%Inh (DCAMKL2) [%]	%Inh (DCAMKL3) [%]	%Inh (DDR1) [%]	%Inh (DDR2) [%]	%Inh (DLK) [%]	%Inh (DMPK2) [%]	%Inh (DMPK) [%]	%Inh (DRAK1) [%]	%Inh (DRAK2) [%]	%Inh (DYRK1A) [%]
C[C@@H](Oc1cc(-n2cnc3cc(-c4cnn(C)c4)ccc32)sc1C(N)=O)c1ccccc1Cl [GSK580432]	30	0	15	7	67	0	75	43	34	10	10	0	42	3	29	1	45	6	15	18
Cc1cccc(-c2nc(Nc3ccncc3)c3sccc3n2)n1 [GW869641]	0	1	13	6	30	20	18	11	36	0	21	18	55	66	0	98.5	18	2	13	20
Cc1ccn2nc(-c3ccc(F)cc3)c(-c3ccncc3)c2c1.Cl [GW457859]	29	12	31	0	14	0	15	6	0	10	0	0	75	82	44	75	0	2	0	0
O=C(Nc1n[nH]c2cc(-c3ccco3)ccc12)C1CC1 [SB-737447]	0	0	15	31	68	34	0	7	10	7	1	0	0	0	0	0	0	27	0	16
COc1ccc(Nc2nccc(N3CCC(NC(=O)c4cccc(C#N)c4)C3)n2)cc1 (stereo not drawn) [GSK1379730]	3	0	0	0	0	0	0	0	4	8	0	0	0	12	40	0	0	2	0	22
NC(=O)Nc1sc(-c2ccc(F)cc2)cc1C(N)=O [GW789449]	0	0	0	49	81	22	32	0	38	0	0	0	11	39	38	0	0	43	70	23
Cc1ccc2c(-c3ccnc(Nc4ccc(C(F)(F)F)cc4)n3)cnn2n1 [GW819776]	0	14	0	18	35	24	19	0	25	34	0	0	0	4	0	9	0	37	13	37
Cc1cccc2c(-c3ccncc3)c(-c3ccc(F)cc3)nn12.Cl [GW461487]	11	0	26	96.6	10	0	18	0	0	10	0	0	54	41	27	43	0	7	0	10
CCOC(=O)N1CCC(n2cnc(-c3ccc(F)cc3)c2-c2ccnc(N)n2)CC1 [SB-219952]	4	12	0	19	9	0	25	0	0	22	15	18	83	60	0	39	22	0	0	2
O=C(Nc1ccc(Oc2ccc3nc(NC(=O)C4CC4)cn3n2)c(F)c1)c1cccn(-c2ccccc2)c1=O	0	0	30	0	0	0	0	0	14	4	13	29	99.1	100	13	0	0	0	0	0
CSc1nccc(-c2c(-c3ccc(F)cc3)ncn2CCCN2CCOCC2)n1.Cl [SB-217146]	0	0	0	0	15	40	16	0	0	37	0	0	0	33	0	0	0	0	0	0
CC(=O)c1c(-c2ccncc2)[nH]c(-c2ccncc2)c1C [GW493036]	84	98.6	98.6	0	8	0	0	0	19	25	3	0	67	0	0	0	23	44	76	99.9
O=c1[nH]cc(-c2ccc(O)cc2)c2sc(-c3ccncc3)cc12 [GSK1033723]	23	0	13	9	24	0	19	27	30	8	6	5	0	25	12	17	78	31	0	90
Cc1ccc(C(=O)Nc2ccc(Oc3ccc4nc(NC(=O)C5CC5)cn4c3)c(F)c2)c(=O)n1-c1ccccc1	2	0	0	0	0	0	0	0	2	2	0	0	98.2	100	35	0	0	0	1	0
N#Cc1cccc(C(=O)NC2CCN(c3ccnc(Nc4ccc(F)cc4)n3)C2)c1 (stereo not drawn) [GSK1379708]	0	4	6	0	0	0	0	0	11	0	9	9	0	0	35	0	0	0	4	21
CC(=O)Nc1nc2cnc(Nc3cc(NC(=O)c4cccc(CC(C)(C)C#N)c4)ccc3C)nc2s1	14	1	0	21	21	0	0	0	4	26	5	0	100	97.2	26	2	0	0	0	0
CC(C)c1nc(-c2cccc(NS(=O)(=O)c3ccccc3)c2)c(-c2ccnc(Nc3ccc4c(c3)CN(C)CC4)n2)s1 [GSK1649598]	19	0	28	0	9	5	30	55	21	0	17	17	100	42	69	61	0	0	0	4
Cl.Cl.NC[C@H](CC1CCCCC1)NC(=O)c1ccc(-c2ccnc3[nH]ccc23)s1 [GSK1581428]	29	72	64	8	0	9	49	12	32	0	17	0	0	8	85	100	99.7	94.9	0	54
O=C(Nc1cccc(C(F)(F)F)c1)c1cccc(Oc2ccc3nccn3n2)c1	1	10	1	0	0	69	0	0	0	0	6	9	97.1	95.9	0	1	13	0	0	5
FC(F)(F)c1cc(Br)cc(Nc2nccc(-c3cnn4ncccc34)n2)c1 [GW810578]	13	31	0	0	32	0	2	1	18	19	15	16	0	16	0	20	15	8	36	99.6
C[C@@H]1CCN(C(=O)N2CCCC2)C[C@@H]1N(C)c1ncnc2[nH]ccc12	2	0	0	35	5	19	23	0	9	46	0	99.8	8	0	8	0	72	23	38	0
